According to PubChem BioAssay (NCATS):
Records with an inconclusive call do not appear. Active and inactive are the calls of the source. Unless noted, calls follow the shape of the dose curve; as a rule, active = well fitted curve in the direction sought with a large enough effect; inconclusive = small, poorly fitted or top-dose-only effect, or another doubt; inactive = no such curve, though single readings can be large; an effect the other way counts as inactive or inconclusive.

Legend:
[1] = molecular target: Lysosomal acid glucosylceramidase (Homo sapiens) (UniProt P04062); assay: Glucocerebrosidase-p2 (AID 348; in the data active = potency below about 10 µM; also: potency is read from the fitted curve at half-maximal effect); conditions: purified GBA, blue fluorogenic substrate, 40 min
Sequence of Lysosomal acid glucosylceramidase (Homo sapiens) (P04062 whole entry, looked up): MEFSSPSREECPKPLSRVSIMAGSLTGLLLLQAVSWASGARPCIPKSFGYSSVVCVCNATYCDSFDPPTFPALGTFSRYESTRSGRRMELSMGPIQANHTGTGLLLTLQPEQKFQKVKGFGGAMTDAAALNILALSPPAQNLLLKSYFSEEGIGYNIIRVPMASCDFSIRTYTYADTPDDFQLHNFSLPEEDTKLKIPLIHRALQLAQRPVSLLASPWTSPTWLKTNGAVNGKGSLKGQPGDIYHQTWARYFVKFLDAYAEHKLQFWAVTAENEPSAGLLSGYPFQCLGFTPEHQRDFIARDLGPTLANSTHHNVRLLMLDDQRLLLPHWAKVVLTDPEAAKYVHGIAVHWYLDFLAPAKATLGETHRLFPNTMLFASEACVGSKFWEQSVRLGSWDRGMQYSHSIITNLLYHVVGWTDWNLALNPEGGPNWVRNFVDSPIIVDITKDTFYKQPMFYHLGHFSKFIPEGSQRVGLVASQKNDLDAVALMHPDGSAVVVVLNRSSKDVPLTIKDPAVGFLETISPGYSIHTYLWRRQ
Method in brief: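 Normal human glucocerebrosidase (0.2 nM) with blue fluorogenic substrate (80 uM final) in citrate/phosphate pH 5.9 with 10mM sodium taurocholate, 0.01% tween-20; 40 min RT, NaOH/glycine stop; fluorescence Ex 365/Em 440; AC50 from a titration from 0.6 nM upwards.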

[2] = AP1 Signaling Pathway (AID 357; active = well fitted curve in either direction with a large enough effect, not every such curve was filed as active;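 also: ME-180 reporter cells stimulated with EGF at its EC50 level; % is scaled to controls: 0 for no effect and ±100 for the full control effect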); conditions: ME-180 AP-1-bla reporter, EGF-induced, beta-lactamase ratio, 5 h; at 7.69 µM (top of the series) unless noted
Method in brief: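 Read-out was the 460nm/530nm emission ratio (excitation 405nm) after CCF4 loading for 2.5 hours at room temperature. Cells carried an AP-1-driven beta-lactamase reporter, were stimulated with EC50 EGF plus compound for 5 hours, and AC50 values came from titrations.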

[3] = Stat Signaling Pathway (AID 446; active = well fitted curve in either direction with a large enough effect, not every such curve was filed as active;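 also: ME-180 cervical cancer cells given 40 pM IL-6 alongside compound; SIE-controlled beta-lactamase reporter measured as 460/530 nm FRET emission ratio; % is scaled to controls: 0 for no effect and ±100 for the full control effect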); conditions: ME-180 (cervical carcinoma) SIE beta-lactamase reporter, IL-6 stimulated, 5 h; at 7.69 µM (top of the series) unless noted
Method in brief: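 Normalization used AC90 stimulation (300 pM IL-6) and AC90 inhibition (125 nM pan-JAK inhibitor at 40 pM IL-6). The underlying signal is SIE-driven beta-lactamase in ME-180 cells after 5 h IL-6 exposure with compound.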

[4] = molecular target: Glucocorticoid receptor (Homo sapiens) (UniProt P04150); assay: GR-GFP Redistribution (AID 450;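 active = compounds whose dose series gives a full or clear partial fitted curve of increased nuclear translocation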; also: potency is read from the fitted curve at half-maximal effect); conditions: U2OS GR-GFP nuclear translocation, laser cytometry, 2 h
Sequence of Glucocorticoid receptor (Homo sapiens) (P04150 whole entry, looked up, the tested form may be a part): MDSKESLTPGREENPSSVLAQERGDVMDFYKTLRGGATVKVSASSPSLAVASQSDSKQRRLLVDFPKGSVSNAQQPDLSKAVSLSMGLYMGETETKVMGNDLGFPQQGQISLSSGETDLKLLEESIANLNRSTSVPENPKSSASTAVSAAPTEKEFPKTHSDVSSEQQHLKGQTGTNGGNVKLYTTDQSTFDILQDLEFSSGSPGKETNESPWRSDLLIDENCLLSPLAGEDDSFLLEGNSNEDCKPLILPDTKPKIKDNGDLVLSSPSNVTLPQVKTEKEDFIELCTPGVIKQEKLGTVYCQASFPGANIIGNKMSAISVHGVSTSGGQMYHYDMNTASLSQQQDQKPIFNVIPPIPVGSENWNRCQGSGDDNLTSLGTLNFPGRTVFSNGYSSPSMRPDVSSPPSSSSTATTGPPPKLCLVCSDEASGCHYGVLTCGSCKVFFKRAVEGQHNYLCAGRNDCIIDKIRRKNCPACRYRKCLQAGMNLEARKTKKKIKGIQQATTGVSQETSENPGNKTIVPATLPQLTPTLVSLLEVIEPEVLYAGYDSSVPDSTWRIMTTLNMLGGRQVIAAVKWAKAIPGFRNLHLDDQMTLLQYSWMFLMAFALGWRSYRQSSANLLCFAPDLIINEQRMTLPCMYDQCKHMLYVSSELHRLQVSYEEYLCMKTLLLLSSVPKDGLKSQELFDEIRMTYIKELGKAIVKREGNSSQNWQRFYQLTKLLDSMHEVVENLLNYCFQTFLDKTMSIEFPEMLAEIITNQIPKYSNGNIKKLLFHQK

[5] = molecular target: Glucocorticoid receptor (Homo sapiens) (UniProt P04150); assay: GR-EFC Redistribution (AID 451; calls by dose curve; also: potency is read from the fitted curve at half-maximal effect); conditions: CHO-K1 GR-EFC translocation, beta-gal luminescence, 2 h
Method in brief: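 Translocation of GR-ED fusion to nuclear EA restores b-gal, read by luminescence after 1 h room-temperature detection. Engineered CHO-K1 biosensor cells, 1,000/well, exposed 2 h at 37 C to titrations up to 46 uM final.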

[6] = molecular target: Mitogen-activated protein kinase 10 (Mus musculus) (UniProt Q61831); assay: JNK3 AlphaScreen Assay (AID 530; active = well fitted curve in either direction with a large enough effect, not every such curve was filed as active;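 also: kinase came from lysate of stimulated human HepG2 cells; signal reports phosphorylation of biotinylated GST-cJun 1-79 at Ser73 with 10 µM ATP; % is scaled to controls: 0 for no effect and ±100 for the full control effect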); conditions: JNK3 lysate, c-Jun phosphorylation; series mostly up to 57.1 µM
Method in brief: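 qHTS titrations with 15 min compound pre-incubation before adding ATP (10 uM final). Read-out: AlphaScreen of Ser73-phosphorylated biotin-GST-cJun using HepG2 lysate JNK3 activated by IL-1β and TNFα.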

[7] = qHTS Assay for Lipid Storage Modulators (AID 1519; calls by dose curve); conditions: Drosophila S3 cells, BODIPY lipid droplet/cell ratio, laser cytometry, cells loaded with oleic acid; for activity change, negative = inhibition: at 57.5 µM (top of the series)
Method in brief: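 Cells seeded at 5,000 per well were treated with compounds over a concentration series and loaded with oleic acid (400 uM, as added). Lipid droplet fluorescence (488 nm excitation, 500-530 nm channel) was read by laser-scanning cytometry and normalized to 20 uM Triacsin C.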

[8] = molecular target: Dual specificity protein kinase CLK4 (Homo sapiens) (UniProt Q9HAZ1); assay: qHTS Assay for Inhibitors of CDC-like Kinase 4 (Kinase-Glo Assay) (AID 1770); conditions: recombinant Clk4, Kinase-Glo ATP depletion luminescence; series mostly up to 66.7 µM; also: nearly all actives have a fitted effect of over 65% in size; also: potency is read from the fitted curve at half-maximal effect
Sequence of Dual specificity protein kinase CLK4 (Homo sapiens) (Q9HAZ1 whole entry, looked up): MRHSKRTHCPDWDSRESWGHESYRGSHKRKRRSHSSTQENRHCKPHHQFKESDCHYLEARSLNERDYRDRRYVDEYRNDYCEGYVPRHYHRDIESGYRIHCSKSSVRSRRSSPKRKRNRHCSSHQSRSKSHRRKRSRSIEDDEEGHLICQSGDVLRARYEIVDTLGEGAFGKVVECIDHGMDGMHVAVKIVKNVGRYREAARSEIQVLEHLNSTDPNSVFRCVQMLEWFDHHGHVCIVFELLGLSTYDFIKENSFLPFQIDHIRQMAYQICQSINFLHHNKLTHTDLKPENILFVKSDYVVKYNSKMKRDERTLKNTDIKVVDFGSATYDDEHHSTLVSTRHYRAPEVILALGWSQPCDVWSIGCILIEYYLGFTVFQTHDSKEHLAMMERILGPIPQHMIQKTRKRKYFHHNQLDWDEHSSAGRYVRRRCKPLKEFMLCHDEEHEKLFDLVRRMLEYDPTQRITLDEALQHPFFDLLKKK
Method in brief: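 Substrate mix (RS peptide 100 uM, ATP 1 uM) dispensed, compound pinned in, then Clk4 added to 25 nM final. Incubated 4.5 h at RT; Kinase-Glo reagent added, luminescence read after 5 min.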

[9] = molecular target: Dual specificity protein kinase CLK4 (Homo sapiens) (UniProt Q9HAZ1); assay: qHTS Assay for Inhibitors of CDC-like Kinase 4 (ADP-FP Assay) (AID 1795); conditions: Transcreener ADP fluorescence polarization; series mostly up to 50 µM;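 also: recombinant human CLK4 phosphorylating RS repeat peptide at 1 µM ATP; % is scaled to controls: 0 for no effect and ±100 for the full control effect; nearly all actives have a fitted effect of over 60% in size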
Method in brief: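 Clk4 6.25 nM; RS peptide 100 uM; ATP 1 uM; 25 mM Tris pH 7.5, 10 mM MgCl2; 1 h reaction. ADP detected via antibody/orange tracer FP displacement; TG003 positive control.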

[10] = molecular target: Ubiquitin carboxyl-terminal hydrolase 1 (Homo sapiens) (UniProt O94782); assay: Inhibitors of USP1/UAF1: Pilot qHTS (AID 504865); conditions: purified USP1/UAF1, Ub-rhodamine cleavage fluorescence; series mostly up to 54.9 µM;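 also: rhodamine fluorescence freed from ubiquitin-rhodamine substrate followed over time; top concentration of the series differs between compounds; % is scaled to controls: 0 for no effect and ±100 for the full control effect; nearly all actives have a fitted effect of over 35% in size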
Sequence of Ubiquitin carboxyl-terminal hydrolase 1 (Homo sapiens) (O94782 whole entry, looked up): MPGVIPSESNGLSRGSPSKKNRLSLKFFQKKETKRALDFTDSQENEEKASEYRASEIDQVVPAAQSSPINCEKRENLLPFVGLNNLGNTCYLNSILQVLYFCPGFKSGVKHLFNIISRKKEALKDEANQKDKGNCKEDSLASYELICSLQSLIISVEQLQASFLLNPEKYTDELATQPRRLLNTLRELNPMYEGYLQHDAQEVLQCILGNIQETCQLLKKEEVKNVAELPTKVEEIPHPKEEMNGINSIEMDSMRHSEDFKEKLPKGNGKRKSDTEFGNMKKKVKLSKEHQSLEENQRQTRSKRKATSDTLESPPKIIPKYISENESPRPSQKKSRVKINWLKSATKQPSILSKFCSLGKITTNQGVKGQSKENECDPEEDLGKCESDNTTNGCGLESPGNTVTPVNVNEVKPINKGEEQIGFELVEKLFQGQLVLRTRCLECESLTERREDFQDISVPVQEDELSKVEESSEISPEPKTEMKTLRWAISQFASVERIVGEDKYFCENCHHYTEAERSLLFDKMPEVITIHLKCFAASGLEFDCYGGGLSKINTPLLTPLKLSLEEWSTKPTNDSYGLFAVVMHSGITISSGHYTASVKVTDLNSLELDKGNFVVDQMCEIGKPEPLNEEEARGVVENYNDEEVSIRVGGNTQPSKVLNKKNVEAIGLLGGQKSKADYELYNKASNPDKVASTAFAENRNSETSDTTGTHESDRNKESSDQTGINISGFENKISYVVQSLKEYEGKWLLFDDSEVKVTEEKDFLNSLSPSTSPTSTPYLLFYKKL
Method in brief: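 In 50mM HEPES pH 7.8 containing 0.5mM EDTA, 1mM TCEP, 0.1 mg/ml BSA and 0.01% Tween-20, 1nM USP1/UAF1 is exposed to compound for 15 min, then Ub-Rho (150nM final) is added and fluorescence is read over time.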

[11] = molecular target: Cytochrome P450 1A2 (Homo sapiens) (UniProt P05177); assay: p450-cyp1a2 (AID 410; calls by dose curve; also: potency is read from the fitted curve at half-maximal effect); conditions: recombinant CYP1A2, luciferin-ME demethylation, luminescence; series mostly up to 57 µM
Sequence of Cytochrome P450 1A2 (Homo sapiens) (P05177 whole entry, looked up): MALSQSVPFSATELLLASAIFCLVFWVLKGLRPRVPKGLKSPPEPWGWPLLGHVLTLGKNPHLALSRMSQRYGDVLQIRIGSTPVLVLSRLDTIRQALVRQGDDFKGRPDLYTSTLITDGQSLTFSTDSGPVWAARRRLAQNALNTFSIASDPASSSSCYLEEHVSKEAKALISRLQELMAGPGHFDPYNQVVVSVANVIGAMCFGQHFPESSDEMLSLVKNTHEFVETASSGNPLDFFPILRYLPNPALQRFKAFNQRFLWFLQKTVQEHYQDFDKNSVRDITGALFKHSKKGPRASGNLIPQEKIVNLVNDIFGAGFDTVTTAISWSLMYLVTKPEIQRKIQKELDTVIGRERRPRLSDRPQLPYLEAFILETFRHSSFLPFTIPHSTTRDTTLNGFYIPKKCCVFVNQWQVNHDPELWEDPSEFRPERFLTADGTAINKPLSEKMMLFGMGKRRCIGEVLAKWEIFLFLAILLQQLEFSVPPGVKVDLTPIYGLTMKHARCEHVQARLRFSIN
Method in brief: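 Luminescent demethylation readout: Luciferin-ME (100uM, equal to Km) turned over by 20nM CYP1A2 for 60 min at room temperature after NADPH regeneration addition, following 10 min compound preincubation. Normalization used 57 uM furafylline as full inhibition.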

[12] = NFAT Signaling Pathway (AID 444; active = well fitted curve in either direction with a large enough effect, not every such curve was filed as active;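 also: carbachol stimulus at about its EC50 of 1 µM final; % is scaled to controls: 0 for no effect and ±100 for the full control effect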); conditions: Jurkat NFAT-bla M1, carbachol, beta-lactamase ratio, 5 h; at 7.69 µM (top of the series) unless noted
Method in brief: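 Read-out: CCF4 FRET ratio (460 nm/530 nm) after 1 h RT dye loading, used for %activity and AC50 from titration series. Cells: Jurkat NFAT-β-lactamase/M1 line, treated with compound plus 1 uM carbachol for 5 h, 37 °C.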

[13] = molecular target: 3',5'-cyclic-AMP phosphodiesterase 4B (Homo sapiens) (UniProt Q07343); assay: qHTS Assay for Inhibitors of PDE-IV (AID 607; active = well fitted activation curve with a large enough effect in the main read-out, with a control signal flat, not every such curve was filed as active; also: % of control where 0% means no effect); conditions: HEK293 ACTOne CNG channel cells, membrane potential fluorescence; series mostly up to 22.9 µM
Sequence of 3',5'-cyclic-AMP phosphodiesterase 4B (Homo sapiens) (Q07343 whole entry, looked up): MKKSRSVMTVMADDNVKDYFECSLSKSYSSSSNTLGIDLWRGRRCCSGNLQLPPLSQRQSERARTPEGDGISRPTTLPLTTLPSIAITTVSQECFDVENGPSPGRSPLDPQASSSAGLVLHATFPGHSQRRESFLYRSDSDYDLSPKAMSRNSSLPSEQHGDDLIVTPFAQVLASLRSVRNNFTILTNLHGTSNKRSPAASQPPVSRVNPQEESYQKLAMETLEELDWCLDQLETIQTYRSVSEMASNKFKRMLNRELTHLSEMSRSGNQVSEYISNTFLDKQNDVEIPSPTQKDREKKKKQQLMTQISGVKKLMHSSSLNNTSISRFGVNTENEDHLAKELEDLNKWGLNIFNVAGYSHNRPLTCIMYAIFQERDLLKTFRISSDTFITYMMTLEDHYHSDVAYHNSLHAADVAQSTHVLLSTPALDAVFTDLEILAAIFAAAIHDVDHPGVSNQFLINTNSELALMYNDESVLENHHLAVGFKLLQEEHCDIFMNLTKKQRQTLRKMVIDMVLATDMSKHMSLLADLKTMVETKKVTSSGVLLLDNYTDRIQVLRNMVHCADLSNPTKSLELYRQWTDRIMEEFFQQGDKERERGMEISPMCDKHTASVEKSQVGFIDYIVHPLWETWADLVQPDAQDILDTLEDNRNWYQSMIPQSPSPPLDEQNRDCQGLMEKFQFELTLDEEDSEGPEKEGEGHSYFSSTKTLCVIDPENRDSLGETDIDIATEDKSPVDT
Method in brief: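 HEK293 ACTOne cells with CNG channel (1000/well), endogenous PDE4; membrane potential dye, compounds up to 22.9 uM final. Fluorescence Ex 535/Em 590; RO 20-1724 (100 uM final) as reference.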

[14] = molecular target: Cytochrome P450 3A4 (Homo sapiens) (UniProt P08684); assay: qHTS Assay for Activators of Cytochrome P450 3A4 (AID 885); conditions: recombinant CYP3A4, Luciferin-PPXE luminescence, 60 min; series mostly up to 57.1 µM; also: nearly all actives have a fitted effect of over 65% in size
Sequence of Cytochrome P450 3A4 (Homo sapiens) (P08684 whole entry, looked up): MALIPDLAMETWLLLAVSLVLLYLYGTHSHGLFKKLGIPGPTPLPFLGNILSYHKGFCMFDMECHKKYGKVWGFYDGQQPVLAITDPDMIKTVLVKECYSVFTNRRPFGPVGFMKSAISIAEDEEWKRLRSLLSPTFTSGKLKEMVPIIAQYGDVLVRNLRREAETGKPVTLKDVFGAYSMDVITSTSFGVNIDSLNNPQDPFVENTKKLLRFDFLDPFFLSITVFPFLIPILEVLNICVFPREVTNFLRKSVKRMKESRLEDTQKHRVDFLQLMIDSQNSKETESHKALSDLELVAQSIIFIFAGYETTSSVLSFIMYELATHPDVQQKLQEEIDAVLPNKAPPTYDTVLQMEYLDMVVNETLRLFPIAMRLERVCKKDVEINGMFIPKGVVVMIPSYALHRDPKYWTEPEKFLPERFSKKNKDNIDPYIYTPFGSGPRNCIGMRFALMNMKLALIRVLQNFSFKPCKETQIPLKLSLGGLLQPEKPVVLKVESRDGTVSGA
Method in brief: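 Human CYP3A4 dealkylates Luciferin-PPXE to luciferin, which luciferase detection converts to light. Substrate was at its KM (25uM), buffer 200mM KPO4, reaction 60 min at RT.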

[15] = molecular target: Dual specificity protein kinase CLK4 (Homo sapiens) (UniProt Q9HAZ1); assay: qHTS Assay for Inhibitors of CDC-like Kinase 4 (ADP-Glo Assay) (AID 1771); conditions: recombinant CLK4, ADP-Glo luminescence; series mostly up to 80 µM; also: nearly all actives have a fitted effect of over 70% in size; also: potency is read from the fitted curve at half-maximal effect
Method in brief: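 ADP production was read by ADP-Glo luminescence after residual ATP depletion, following 1 h room-temperature reaction of 25 nM Clk4, 1 uM ATP and 100 uM RS peptide with MgCl2, EGTA, DTT and Triton X-100.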

[16] = measured here: cell count channel max response
[17] = measured here: lipid channel max response

SMILES | Potency [1] | activity change, negative = inhibition [2] | activity, negative = inhibition [3] | Potency [4] | Potency [5] | Potency [6] | activity change, negative = inhibition [7] | max response [7, 16] | max response [7, 17] | Potency [8] | Potency [9] | Potency [10] | Potency [11] | activity change, negative = inhibition [12] | Potency [13] | Potency [14] | Potency [15]
COc1cccc(Cn2c(=O)c(C)nc3cnc(Nc4cccc(OC)c4)nc32)c1 | > 11.4 µM (inactive) | -28.7% (inactive) | -18.7% (inactive) | > 9.22 µM (inactive) | > 46 µM (inactive) | inactive | -5.29% (inactive) | 11.9% | 6.74% | inactive | inactive | inactive | – | – | – | – | –
Cc1ccccc1-c1ccc2ncnc(N3CCNCC3)c2c1 | > 11.4 µM (inactive) | – | 9.45% (inactive) | > 46 µM (inactive) | > 46 µM (inactive) | inactive | 6.61% (inactive) | 4.98% | 8.2% | 20 µM (active) | – | inactive | 3.16 µM (active) | -1.24% (inactive) | inactive | inactive | 31.6 µM (active)
COc1ccc(-n2c(=O)c(-c3cn(C)c4ccccc34)nc3cnc(N4CCNCC4)nc32)cc1 | – | 26.2% (inactive) | – | > 9.22 µM (inactive) | > 46 µM (inactive) | – | 7.55% (inactive) | 16.8% | 26.4% | inactive | inactive | inactive | 15.8 µM (active) | – | inactive | inactive | inactive
Cc1noc(C)c1-c1nc(NC2CCNCC2)c2ccccc2n1 | – | 34.4% (inactive) | 6.06% (inactive) | > 46 µM (inactive) | > 46 µM (inactive) | inactive | 4.9% (inactive) | 11.4% | 12.7% | 25.1 µM (active) | – | inactive | 5.01 µM (active) | 26.2% (inactive) | inactive | – | 28.2 µM (active)
COc1ccccc1-c1ccc2ncnc(NCc3cnc(C)cn3)c2c1 | > 11.4 µM (inactive) | -23.9% (inactive) | -25.2% (inactive) | > 46 µM (inactive) | > 46 µM (inactive) | inactive | 2.78% (inactive) | 13.2% | 14% | – | – | inactive | 6.31 µM (active) | 3.25% (inactive) | inactive | inactive | 17.8 µM (active)
COCCn1c(=O)c(C)nc2cnc(Oc3cccc(Cl)c3)nc21 | > 11.4 µM (inactive) | -12% (inactive) | -4.78% (inactive) | > 9.22 µM (inactive) | > 46 µM (inactive) | inactive | 4.18% (inactive) | 15.1% | 17.8% | inactive | – | inactive | 12.6 µM (active) | 10.5% (inactive) | – | inactive | inactive
